Data reported in PubChem BioAssay.
Values without a mark were called inactive. How the calls were made is not given here.

Molecular target: Pantothenate synthetase (Mycobacterium tuberculosis (strain ATCC 25618 / H37Rv)) (UniProt P9WIL5)
Assay: Coupled enzyme confirmation of inhibitors against recombinant Mtb PanC (AID 375);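 further: 0% = full reaction with vehicle and 100% = no enzyme background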
Settings: coupled enzyme assay; at 10 µM, active compounds read high

Pantothenate synthetase (Mycobacterium tuberculosis (strain ATCC 25618 / H37Rv)), sequence (P9WIL5 whole entry, looked up): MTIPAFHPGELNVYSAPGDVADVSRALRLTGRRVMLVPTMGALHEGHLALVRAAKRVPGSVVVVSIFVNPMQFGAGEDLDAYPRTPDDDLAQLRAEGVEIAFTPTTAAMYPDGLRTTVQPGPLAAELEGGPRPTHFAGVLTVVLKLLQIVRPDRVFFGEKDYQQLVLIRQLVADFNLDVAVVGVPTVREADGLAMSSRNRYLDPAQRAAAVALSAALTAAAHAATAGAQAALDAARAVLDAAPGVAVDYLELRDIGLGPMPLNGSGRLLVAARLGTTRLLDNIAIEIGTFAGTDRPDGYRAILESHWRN

Structure (SMILES) | inhibition [%]
CCOCCCNS(=O)(=O)c1ccc2c(c1)oc(=O)n2CC(=O)OCC | 8
Cc1ccc(NC(=O)C2CCCN2S(=O)(=O)c2cccc3cccnc23)cc1F (stereo not given) | 0
COc1ccc(-c2noc(-c3ccccc3C(=O)Nc3cccnc3)n2)cc1OC | 0
CCOC(=O)C(CC)Sc1nc2c(c(=O)[nH]c(=O)n2C)n1C/C=C(/C)Cl (stereo not given) | 8
CCN(C(=O)c1c(-c2ccccc2)noc1C)c1ccccc1 | 0
CCOC(=O)C1CCN(C(=O)c2ccc(OC)cc2OC)CC1 | 2
CC1CC(C)CN(c2nc3c(c(=O)[nH]c(=O)n3C)n2CCCSc2nc3ccccc3s2)C1 (stereo not given) | 7
Cc1ccc(NC(=O)CN(c2ccc3c(c2)OCO3)S(=O)(=O)c2c(C)n[nH]c2C)cc1 | 1
O=C(NC1CCCCC1)C1CCCN1C(=O)NCc1ccccc1 (stereo not given) | 4
CC(=O)Nc1ccc(NC(=O)c2ccccc2N(C)S(C)(=O)=O)cc1 | 2
CCCn1nnnc1SCC(=O)c1ccc2c(c1)OCCO2 | 11
Cc1cccc(Nc2nc(N)nc(CN3CCC(C(N)=O)CC3)n2)c1C | 0
COCCn1c(SCC(=O)N(C(C)C)C(C)C)nnc1-c1cc2ccccc2cc1O | 0
O=C(NCc1ccccc1)N1CCn2c(nc3ccccc32)C1 | 3
COc1ccc(S(=O)(=O)N2CCN(Cc3ccc(Cl)cc3)CC2)cc1 | 0
CCC(c1nnc(SCC(=O)NCC2CCCO2)n1Cc1ccccc1)N(C)C (stereo not given) | 0
N#CC1=C(N)N(c2ccc(Oc3ccccc3)cc2)C(=O)C1 | 2
CC(C)(C)c1ccc(C(=O)N2CCC(C(=O)NCc3ccncc3)CC2)cc1 | 0
C[C@@H]1C[C@H]2[C@@H]3CCC4=CC(=O)C=C[C@]4(C)[C@@]3(F)[C@@H](O)C[C@]2(C)[C@@]1(O)C(=O)COP(=O)(O)O | 5
CCCc1nnc(NC(=O)NCCN2C(=O)C3C4C=CC(C4)C3C2=O)s1 (stereo not given) | 0

Structure (SMILES) | inhibition [%]
[O-][n+]1c2ccc3nonc3c2nn1-c1ccccc1Cl | 0
OC(CCN1CCCCC1)(c1ccccc1)c1ccccc1 | 3
O=C(c1ccc(-c2ccccc2)cc1)N1CCC(C(=O)N2CCCC2)CC1 | 0
C/C(=N\O)c1ccc2c3c([nH]c2c1)CCCC3 | 2
O=C1NC(c2ccccc2)(C(F)(F)F)SC2=NCCCN12 (stereo not given) | 0
CCCNC(=O)c1cc(-c2ccco2)on1 | 2
COCCn1c(C)cc(C(=O)COC(=O)c2ccc(N3CCCC3=O)cc2)c1C | 2
Cn1c(=O)[nH]c(=O)c2c1nc(Br)n2Cc1ccccc1F | 0
N=c1c(C(=O)NCc2ccccc2)cc2c(=O)n3ccccc3nc2n1Cc1ccco1 | 0
CCN(C1CCCCC1)S(=O)(=O)c1ccc(OC)c(C)c1 | 0
CCOC(=O)N1CCC(NC(=O)CCN2C(=O)COc3ccccc32)CC1 | 0
CCCCOC(=O)CSc1nc2c(cc1C#N)C(=O)CC(C)(C)C2 | 0
O=C1c2ccccc2C(Nc2ccc3c(c2)OCCO3)N1Cc1ccc2c(c1)OCO2 (stereo not given) | 1
O=C(CCn1c(=O)sc2ccccc21)Nc1nccs1 | 0
Cc1ccc(O)c(-c2cc(C(=O)Nc3ccc(S(=O)(=O)N4CC(C)OC(C)C4)cc3)[nH]n2)c1 (stereo not given) | 5
Cc1nc2ccc(N3C(=O)CCC3=O)cc2[nH]1 | 5
N#CC1=C(N)n2c(s/c(=C\c3ccco3)c2=O)=C(C#N)C1c1ccco1 (stereo not given) | 0
COc1cc2c(cc1NC(=O)COC(=O)Cn1cnc3ccccc31)oc1ccccc12 | 0
N#Cc1nc(-c2ccco2)oc1N1CCN(c2cccc(Cl)c2)CC1 | 6
CC1CCN(CCCNC(=O)c2cn(C)c3ccc(S(=O)(=O)N4CCCC4)cc3c2=O)CC1 | 0
